# “And” between values parts separate entries of the source, which are not always exact repeats. Identical values can stand only once. Results filed as inconclusive are left out. Where a call stands in place of a potency, no number is given. The source made the active and inactive calls. Unless noted, the call rests on the fitted dose curve; in most records, active means well fitted cell-killing curve with a large enough effect in the repeat runs; inconclusive means weak or mixed curves, or effect the other way; inactive means no such curve, though single readings can be large or run the other way.
# Molecular target: Peroxisome proliferator-activated receptor gamma (Homo sapiens) (UniProt P37231)
# Sequence (P37231 whole entry, looked up): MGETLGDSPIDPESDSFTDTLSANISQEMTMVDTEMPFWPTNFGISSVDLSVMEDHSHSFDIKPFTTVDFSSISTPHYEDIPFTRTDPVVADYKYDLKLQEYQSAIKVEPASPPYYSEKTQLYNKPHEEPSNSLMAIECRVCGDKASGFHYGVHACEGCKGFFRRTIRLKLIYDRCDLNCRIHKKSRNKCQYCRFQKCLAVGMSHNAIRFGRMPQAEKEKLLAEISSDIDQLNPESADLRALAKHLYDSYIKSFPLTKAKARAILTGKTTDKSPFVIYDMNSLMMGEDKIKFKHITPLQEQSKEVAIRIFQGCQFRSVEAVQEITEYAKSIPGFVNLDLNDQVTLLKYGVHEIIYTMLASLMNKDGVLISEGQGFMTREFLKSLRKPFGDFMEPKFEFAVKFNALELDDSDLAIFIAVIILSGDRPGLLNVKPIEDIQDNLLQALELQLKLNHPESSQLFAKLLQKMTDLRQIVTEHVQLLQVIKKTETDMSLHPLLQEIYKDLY
# Test: qHTS assay to identify small molecule antagonists of the peroxisome proliferator-activated receptor gamma (PPARg) signaling pathway (AID 743191; calls by dose curve; further: nearly all actives have a fitted effect of over 30% in size)
# Conditions: HEK293H PPARg-UAS-bla, beta-lactamase ratio, antagonist, 17 h; series mostly up to 62.6 µM
# Procedure, shortened: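 Beta-lactamase reporter under UAS control in HEK293H PPARg-bla cells; compound treatment 17 h at 37C. Read-out: fluorescence intensity after 1 h room-temperature incubation with LiveBLAzer B/G FRET substrate.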
row,Structure (SMILES),Potency
1,COCC(C)O (centres undefined),inactive
2,O=S(=O)(O)CCS,inactive
3,O=C1O[C@H](CO)[C@@H](O)[C@H](O)[C@H]1O,inactive
4,OC1CCCC1,inactive
5,CCCCCCCCCCCCOCC1CO1 (centres undefined),inactive
6,O=[N+]([O-])C(CO)(CO)CO,inactive
7,C=C(C)C(=O)OCCCCCCCCCCCC,inactive
8,CCCCCCCCC,inactive
9,OC[C@@H](O)[C@@H](O)[C@H](O)[C@@H](O)CO,inactive
10,NCCc1ccc(O)c(O)c1,inactive
11,c1ccc2ccccc2c1,inactive
12,C=C(C)C(=O)OCCC[Si](OC)(OC)OC,inactive
13,NCc1cccc(CN)c1,inactive
14,CC1CC(OC(=O)c2ccccc2O)CC(C)(C)C1 (centres undefined),inactive
15,CC1(C)CC(N=C=O)CC(C)(CN=C=O)C1 (centres undefined),inactive
16,CCOC(=O)/C=C\C(=O)OCC,inactive
17,CC[Si](OC(C)=O)(OC(C)=O)OC(C)=O,inactive
18,CCCCOCCO,inactive
19,CCOC(=O)[C@H](CCc1ccccc1)N[C@@H](C)C(=O)N1Cc2ccccc2C[C@H]1C(=O)O,inactive

row,Structure (SMILES),Potency
1,Clc1ccc(Cl)c(Cl)c1Cl,inactive
2,COC(=O)c1ccc(C(=O)OC)cc1,inactive
3,Nc1c(S(=O)(=O)O)cc(Br)c2c1C(=O)c1ccccc1C2=O,inactive
4,NS(=O)(=O)c1cc2c(cc1Cl)NC=NS2(=O)=O,inactive
5,CCCCCCOC(C)=O,inactive
6,OCC1CCCO1 (centres undefined),inactive
7,CCOC(=O)C1OC1c1ccccc1 (centres undefined),inactive
8,CC(C)(N=C=O)c1cccc(C(C)(C)N=C=O)c1,inactive
9,CCCCOCCOCCOC(=O)CCCCC(=O)OCCOCCOCCCC,inactive
10,CS(=O)(=O)c1ccc([C@@H](O)[C@@H](CO)NC(=O)C(Cl)Cl)cc1,inactive
11,CCC(C)C=O (centres undefined),inactive
12,COCC(=O)O,inactive
13,CC(C)(CO)COC(=O)C(C)(C)CO,inactive
14,C=C(C)C(=O)OCC(CC)(COC(=O)C(=C)C)COC(=O)C(=C)C,inactive
15,Clc1cc(Cl)c(Cl)cc1Cl,inactive
16,CCCCCCC(C)(C)S,inactive
17,CC1Cc2ccccc2N1NC(=O)c1ccc(Cl)c(S(N)(=O)=O)c1 (centres undefined),inactive
18,CN(C)c1cccc(O)c1,inactive
19,O=C(Cl)c1c(Cl)c(Cl)c(C(=O)Cl)c(Cl)c1Cl,inactive

# Test system: not listed separately
# Test: qHTS assay to identify small molecule antagonists of the peroxisome proliferator-activated receptor gamma (PPARg) signaling pathway - cell viability counter screen (AID 743194); further: nearly all actives have a fitted effect of over 55% in size
# Conditions: PPARg-bla HEK293H viability, CellTiter-Glo luminescence, 17 h, co-treated with 50 nM rosiglitazone; series mostly up to 62.6 µM
# Procedure, shortened: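 Viability was measured as CellTiter-Glo luminescence in GeneBLAzer PPARg UAS-bla HEK293H cells. These cells had been exposed 17 h at 37 C to compounds together with rosiglitazone at 50 nM final, with the beta-lactamase readout taken in the same wells.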
row,Structure (SMILES),Potency
1,COCC(C)O (centres undefined),inactive
2,O=S(=O)(O)CCS,inactive
3,O=C1O[C@H](CO)[C@@H](O)[C@H](O)[C@H]1O,inactive
4,OC1CCCC1,inactive
5,CCCCCCCCCCCCOCC1CO1 (centres undefined),inactive
6,O=[N+]([O-])C(CO)(CO)CO,inactive
7,C=C(C)C(=O)OCCCCCCCCCCCC,inactive
8,CCCCCCCCC,inactive
9,OC[C@@H](O)[C@@H](O)[C@H](O)[C@@H](O)CO,inactive
10,NCCc1ccc(O)c(O)c1,inactive
11,c1ccc2ccccc2c1,inactive
12,C=C(C)C(=O)OCCC[Si](OC)(OC)OC,inactive
13,NCc1cccc(CN)c1,inactive
14,CC1CC(OC(=O)c2ccccc2O)CC(C)(C)C1 (centres undefined),inactive
15,CC1(C)CC(N=C=O)CC(C)(CN=C=O)C1 (centres undefined),inactive
16,CCOC(=O)/C=C\C(=O)OCC,inactive
17,CC[Si](OC(C)=O)(OC(C)=O)OC(C)=O,inactive
18,CCCCOCCO,inactive
19,CCOC(=O)[C@H](CCc1ccccc1)N[C@@H](C)C(=O)N1Cc2ccccc2C[C@H]1C(=O)O,inactive

row,Structure (SMILES),Potency
1,Clc1ccc(Cl)c(Cl)c1Cl,inactive
2,COC(=O)c1ccc(C(=O)OC)cc1,inactive
3,Nc1c(S(=O)(=O)O)cc(Br)c2c1C(=O)c1ccccc1C2=O,inactive
4,NS(=O)(=O)c1cc2c(cc1Cl)NC=NS2(=O)=O,inactive
5,CCCCCCOC(C)=O,inactive
6,OCC1CCCO1 (centres undefined),inactive
7,CCOC(=O)C1OC1c1ccccc1 (centres undefined),inactive
8,CC(C)(N=C=O)c1cccc(C(C)(C)N=C=O)c1,inactive
9,CCCCOCCOCCOC(=O)CCCCC(=O)OCCOCCOCCCC,inactive
10,CS(=O)(=O)c1ccc([C@@H](O)[C@@H](CO)NC(=O)C(Cl)Cl)cc1,inactive
11,CCC(C)C=O (centres undefined),inactive
12,COCC(=O)O,inactive
13,CC(C)(CO)COC(=O)C(C)(C)CO,inactive
14,C=C(C)C(=O)OCC(CC)(COC(=O)C(=C)C)COC(=O)C(=C)C,inactive
15,Clc1cc(Cl)c(Cl)cc1Cl,inactive
16,CCCCCCC(C)(C)S,inactive
17,CC1Cc2ccccc2N1NC(=O)c1ccc(Cl)c(S(N)(=O)=O)c1 (centres undefined),inactive
18,CN(C)c1cccc(O)c1,inactive
19,O=C(Cl)c1c(Cl)c(Cl)c(C(=O)Cl)c(Cl)c1Cl,inactive

# Test system: not listed separately
# Test: qHTS assay for small molecule agonists of the antioxidant response element (ARE) signaling pathway (AID 743202; active means well fitted activation curve with a large enough effect in the signal ratio in the repeat runs, not every such curve was filed as active; the % refers to the signal ratio; further: potency means the concentration at half of the fitted maximal effect)
# Conditions: HepG2 ARE-bla reporter, beta-lactamase FRET, 16 h; series mostly up to 73.3 µM
# Procedure, shortened: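 An ARE-responsive beta-lactamase gene stably integrated in HepG2 cells serves as reporter. After 5 h plating and 16 h compound incubation at 37 C, fluorescence of the B/G FRET substrate was measured.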
row,Structure (SMILES),Potency
1,COCC(C)O (centres undefined),inactive
2,O=S(=O)(O)CCS,inactive
3,O=C1O[C@H](CO)[C@@H](O)[C@H](O)[C@H]1O,inactive
4,OC1CCCC1,inactive
5,CCCCCCCCCCCCOCC1CO1 (centres undefined),inactive
6,O=[N+]([O-])C(CO)(CO)CO,33.9 µM (active) and 21.7 µM (active)
7,C=C(C)C(=O)OCCCCCCCCCCCC,inactive
8,CCCCCCCCC,inactive
9,OC[C@@H](O)[C@@H](O)[C@H](O)[C@@H](O)CO,inactive
10,NCCc1ccc(O)c(O)c1,109 nM (active) and 376 nM (active)
11,c1ccc2ccccc2c1,inactive
12,C=C(C)C(=O)OCCC[Si](OC)(OC)OC,inactive
13,NCc1cccc(CN)c1,inactive
14,CC1CC(OC(=O)c2ccccc2O)CC(C)(C)C1 (centres undefined),inactive
15,CC1(C)CC(N=C=O)CC(C)(CN=C=O)C1 (centres undefined),inactive
16,CCOC(=O)/C=C\C(=O)OCC,inactive
17,CC[Si](OC(C)=O)(OC(C)=O)OC(C)=O,inactive
18,CCCCOCCO,inactive
19,CCOC(=O)[C@H](CCc1ccccc1)N[C@@H](C)C(=O)N1Cc2ccccc2C[C@H]1C(=O)O,inactive

row,Structure (SMILES),Potency
1,Clc1ccc(Cl)c(Cl)c1Cl,inactive
2,COC(=O)c1ccc(C(=O)OC)cc1,inactive
3,Nc1c(S(=O)(=O)O)cc(Br)c2c1C(=O)c1ccccc1C2=O,27.9 µM (active)
4,NS(=O)(=O)c1cc2c(cc1Cl)NC=NS2(=O)=O,inactive
5,CCCCCCOC(C)=O,inactive
6,OCC1CCCO1 (centres undefined),inactive
7,CCOC(=O)C1OC1c1ccccc1 (centres undefined),inactive
8,CC(C)(N=C=O)c1cccc(C(C)(C)N=C=O)c1,inactive
9,CCCCOCCOCCOC(=O)CCCCC(=O)OCCOCCOCCCC,inactive
10,CS(=O)(=O)c1ccc([C@@H](O)[C@@H](CO)NC(=O)C(Cl)Cl)cc1,inactive
11,CCC(C)C=O (centres undefined),inactive
12,COCC(=O)O,inactive
13,CC(C)(CO)COC(=O)C(C)(C)CO,inactive
14,C=C(C)C(=O)OCC(CC)(COC(=O)C(=C)C)COC(=O)C(=C)C,inactive
15,Clc1cc(Cl)c(Cl)cc1Cl,inactive
16,CCCCCCC(C)(C)S,inactive
17,CC1Cc2ccccc2N1NC(=O)c1ccc(Cl)c(S(N)(=O)=O)c1 (centres undefined),inactive
18,CN(C)c1cccc(O)c1,55.3 µM (active)
19,O=C(Cl)c1c(Cl)c(Cl)c(C(=O)Cl)c(Cl)c1Cl,inactive

# Source: PubChem BioAssay (Tox21)
